HepG2 viability – counter-screen for TGF-b inhibitors: cytotoxicity in HepG2 cells. actives 0.76% (n = 410,000). Potency, µM (top dose mostly 46.1 µM), for the others: at the top dose activity change, negative = cytotoxicity, most hits filed as cytotoxic. HepG2 CAGA-GFP viability, ATP luminescence, 18 h
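HepG2 CAGA-GFP cells (1000/well, DMEM with 1% FBS) received compound, then TGF-beta at 500 pg/mL final, and were incubated 18 hours at 37 degrees C. Viability was read by CellTiter-Glo luminescence. Media-only wells were set as complete cell-killing and DMSO as no toxicity.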
KB-3-1 tox – kills parental KB-3-1 adenocarcinoma cells | KB-3-1 viability, CellTiter-Glo ATP luminescence, 72 h | Potency, µM (highest dose often 46.1 µM), actives largely listed as cytotoxic | actives 1.4% (n = 400,000) | AID 1347075; note: % is set by controls: 0 for no effect and ±100 for the full control effect; nearly all actives have a fitted effect of over 60% in size
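Parental KB-3-1 adenocarcinoma cells in phenol-red-free DMEM with 10% FBS were pin-treated with compounds at several concentrations, incubated 72 h at 37 °C, and viability read by CellTiter-Glo luminescence; concentration-effect curves were fitted after normalization.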
TGFb inhibitor – blocks TGF-b signaling. HepG2 CAGA-GFP TGF-b/SMAD3 reporter, GFP fluorescence, 18 h; TGF-beta stimulated, 500 pg/mL final. Potency, µM (highest dose often 46.1 µM), for inactives: at the top dose activity, negative = inhibition, actives largely listed as inhibitors. actives 1.2% (n = 410,000). AID 588855; note: % is set by controls: 0 for no effect and ±100 for the full control effect; nearly all actives have a fitted effect of over 65% in size
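TGF-beta reporter screen: HEPG2 CAGA-GFP, 1% FBS, 500 pg/mL TGF-beta final, 18 h; per-cell GFP summed per well; curves fitted and categorized by class.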
ATXN2 expr inh – inhibitors of ATXN2 expression; actives 0.72% (n = 360,000); HEK-293 ATXN2-luciferase reporter, luminescence, 24 h; AID 1745845; Potency, µM (top dose mostly 57 µM), inactives show at the highest dose activity change, negative = inhibition, actives largely listed as inhibitors; note: % is set by controls: 0 for no effect and ±100 for the full control effect; nearly all actives have a fitted effect of over 55% in size
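qHTS (up to 57 uM final) was run with 24 h compound exposure of reporter cells at 37 °C. Each well was multiplexed: SteadyGlo luminescence measured ATXN2-luciferase expression after a fluorogenic Gly-Phe-AFC viability readout (25 uM final).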
KB-V1 MDR tox – KB-V1 MDR subline cytotoxicity; KB-V1 MDR cells viability, CellTiter-Glo, 72 h; Potency, µM (top dose mostly 46.1 µM), usual class: cytotoxic; actives 3.4% (n = 400,000); note: % is set by controls: 0 for no effect and ±100 for the full control effect; nearly all actives have a fitted effect of over 60% in size
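KB-V1 MDR subline cells in DMEM (phenol-red free, 10% FBS) exposed to compounds in qHTS concentration series for 72 h at 37 degrees C. Viability read by CellTiter-Glo luminescence; concentration-effect curves fitted after normalization and correction.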
S2 tox – reduces viability in counter-screen for ATXN expression inhibitors | S2 cells (HEK-293 line with an ATXN2-luciferase reporter) viability, CellTiter-Fluor protease fluorescence, 24 h | AID 651635 | actives 0.49% (n = 400,000) | Potency, µM (series often up to 56.7 µM), usual class: cytotoxic; note: nearly all actives have a fitted effect of over 40% in size
Starred values were filed as active, the others as inactive; i = inactive; u = inconclusive; x = no result shown. An excerpt weighted towards active compounds, which were near 5.9% of everything screened. Calls come from the whole dose curve; as a rule, active = well fitted curve in the direction sought with a large enough effect; inconclusive = small, poorly fitted or top-dose-only effect, or another doubt; inactive = no such curve, though single readings can be large; an effect the other way counts as inactive or inconclusive. Potency is the fitted concentration of half-maximal effect.

SMILES	HepG2 viability	KB-3-1 tox	TGFb inhibitor	ATXN2 expr inh	KB-V1 MDR tox	S2 tox
O=C(c1cnccn1)N1CCc2c([nH]c3ccccc23)C1c1cccc(Cl)c1 (stereo not given)	-15%	u	-22%	-17%	23µM*	i
Cc1ccc(-c2noc(CC(=O)c3ccc([N+](=O)[O-])cc3)n2)cc1	-29%	i	-20%	-8%	16µM*	i
N=C1/C(=C/c2cccn2-c2ccc([N+](=O)[O-])cc2)C(=O)N=C2SC=CN12	2%	u	3%	-4%	u	i
CCC1CN(Cc2cn[nH]c2-c2ccc(F)cc2)Cc2cc(OC)ccc2O1 (stereo not given)	x	x	x	x	x	i
C=C1c2cc(OC)ccc2NC(=O)N1CC	0%	i	0%	9%	7.3µM*	i
CN1CCN(c2ccc([N+](=O)[O-])cc2C(=O)N2CCOCC2)CC1	5%	i	3%	-5%	i	i
Cc1cc(-c2ccccc2)nc2cc(C(=O)Nc3cc(C(F)(F)F)ccc3Cl)nn12	-7%	x	-5%	x	x	x
CC(C)C[C@H]1CN([C@@H](Cc2ccccc2)CN2CCC[C@@H]2CN2C(=O)C(=O)NC[C@@H]2Cc2ccccc2)C(=O)C(=O)N1CC1CCCCC1	20µM*	u	8.9µM*	u	i	20µM*
CCCCOc1ccc(CNC(=O)CN2CCSc3ccccc32)cc1	-31%	i	u	-5%	u	u
Cc1oc(-c2ccc(Cl)cc2)nc1CN1CCCC(C(=O)NCCc2ccccc2)C1 (stereo not given)	-21%	u	7.1µM*	-2%	u	u
O=S(=O)(c1ccc(N2CCN(S(=O)(=O)c3ccc4c(c3)OCCO4)CC2)nc1)N1CCCC1	-32%	u	-11%	-13%	8.2µM*	i
COC(=O)C1=C(C)N(Cc2ccccc2)C(=NCc2ccccc2)N[C@H]1c1ccccc1	14µM*	u	u	u	u	u
CCCOc1ccc(/C(O)=C2\C(=O)C(=O)N(c3ccccn3)C2c2ccccc2F)cc1C (stereo not given)	-18%	i	0%	19%	18µM*	i
C[C@@H]1C[C@@H]2OC(=O)[C@]3(C)[C@H]2[C@@H](OC3(C)O)[C@]2(C)C(=O)C=C[C@H]12 (stereo not given in full)	-54%	u	-5%	-20%	i	i
Cc1ccc(NC(=O)CCSc2nnc(-c3ccco3)o2)cc1	-6%	u	3%	1%	23µM*	i
COc1cccc(CNc2nc3cc(-c4ccccc4)sc3c(=O)n2C)c1OC	10µM*	23µM*	u	u	i	u
COc1cc(O)c(C(CC(=O)N2CCOCC2)c2ccc(OC)c(OC)c2)c(OC)c1 (stereo not given)	x	i	x	x	i	x
NS(=O)(=O)c1ccc(NC(=O)/C=C/c2ccc3c(c2)OCO3)cc1	7%	2.3µM*	15%	-30%	i	u
Cc1cccn2c(=O)c(C(=O)NC3CC(C)CC(C)(C)C3)c(O)nc12 (stereo not given)	-5%	u	-1%	u	23µM*	u
CCCCN1CC[C@H]2C=CC[C@@H](C(=O)NC3CCCCC3)[C@H]2C1=O	23%	i	21%	x	u	x
c1ccc(CNc2ncnc3nc(N4CCOCC4)[nH]c23)cc1	-3%	u	-3%	x	i	x
O=C(NCCCNc1nc(Nc2cccc(NC(=O)N3CCCC3)c2)ncc1I)c1cccs1	x	x	x	14µM*	x	x
CCOC(=O)CN(Cc1ccccc1)C(C(=O)NC1CCCCC1)c1ccc(OC)cc1 (stereo not given)	-2%	i	-11%	0%	u	i
CC(C)C[C@@H](C=O)NC(=O)[C@H](CC(C)C)NC(=O)[C@H](CC(C)C)NC(=O)OCc1ccccc1	x	x	x	1.1µM*	x	x
CCOC(=O)C1CCCN(C(=O)CNS(=O)(=O)c2ccc(Br)s2)C1 (stereo not given)	-10%	i	-9%	-2%	21µM*	i
SMILES	HepG2 viability	KB-3-1 tox	TGFb inhibitor	ATXN2 expr inh	KB-V1 MDR tox	S2 tox
Cc1ccc(-n2nnnc2SCC(=O)c2cc(C)n(-c3cc(C)on3)c2C)cc1	-35%	i	-34%	5%	i	i
O=C(/C=C/c1ccccc1)NC(NC(=S)Nc1cccc(Cl)c1)C(Cl)(Cl)Cl (stereo not given)	10µM*	u	16µM*	u	u	u
O=C(OC(c1ccccc1)c1nccc2ccccc12)c1cc([N+](=O)[O-])cc([N+](=O)[O-])c1 (stereo not given)	-1%	i	u	2%	8.2µM*	u
COc1ccc(CN2CCCC(c3nc(-c4ccncc4)ncc3-c3ccccc3)C2)c(OC)c1OC (stereo not given)	x	x	x	x	x	i
CC(O)(COc1ccccc1)c1ccc2c(c1)CN(Cc1ccc3nsnc3c1)CCO2 (stereo not given)	x	x	x	x	x	i
COc1cccc(CN2CCOc3ccc(C(O)c4cccnc4)cc3C2)c1 (stereo not given)	x	x	x	x	x	i
Cc1cccc(-c2nnc(SCCC(=O)O)o2)c1	-6%	i	-5%	1.4µM*	i	i
CO[C@H]1C[C@H](O[C@H]2[C@H](C)[C@@H](O[C@@H]3O[C@H](C)C[C@H](N(C)C)[C@H]3O)[C@@H](C)C[C@]3(CO3)C(=O)[C@H](C)[C@@H](O)[C@@H](C)[C@@H](C)OC(=O)[C@@H]2C)O[C@@H](C)[C@@H]1O	x	x	x	x	x	i
CCCCOc1ccc(/C=C/C(=O)Nc2ccc([N+](=O)[O-])cc2C)cc1	1%	i	4%	7%	i	i
COc1cc2c(cc1OC)CN(S(=O)(=O)c1ccc3c(c1)OCCO3)CC2	-8%	u	-18%	1%	5.2µM*	i
Cc1cc(C)c(C#N)c(SCC(=O)c2cccs2)n1	0%	u	0%	34%	i	i
COc1ccc(-c2nc3ccccc3nc2-c2ccccc2)cc1	-16%	i	u	-30%	i	i
COc1ccc(NC(=O)Cn2nnc(-c3ccccc3NC(=O)c3ccco3)n2)cc1	-34%	4.1µM*	10%	u	u	u
CCSc1nn(CC(=O)Nc2cccc(Cl)c2)c(N)c1S(=O)(=O)c1ccc(OC)cc1	-27%	i	u	u	i	u
CCCCOc1ccc(C2C(C(=O)c3ccc(C)o3)=C(O)C(=O)N2CC2CCCO2)cc1 (stereo not given)	3%	u	4%	7%	12µM*	i
COc1ccc(CNC(=O)[C@@H]2CC=C[C@@H]3CCN(Cc4ccc(OC)c(OC)c4)C(=O)[C@@H]32)cc1	-41%	i	3%	x	i	x
